Measured values from the supplement of paper PMC11219838.
Values without a mark were called inactive.

tested on: Caenorhabditis elegans L1 (N2); assay: survival and reproduction score of C. elegans L1 (0: 0-10 living worms, 1: 11-20, 2: 21-50, 3: >50, 4: overgrown) (score 0-4); higher = more worms, less nematicidal, active = 1 or less; extreme values may be limits of the assay; conditions: 60 µM; 6 days; temperature: 20 °C
Outline: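 Worm survival and reproduction were recorded as an ordinal score of living worms per well, read under a dissection microscope. Each 96-well well held about 20 synchronized C. elegans N2 L1s with E. coli HB101 in liquid NGM and compound at 60 µM final (0.6% v/v DMSO), sealed and shaken at 200 rpm, 20 °C, for 6 days. Scores ranged from 0 (0–10 worms) to 4 (overgrown, starved) and were the mean of two biological replicates.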

Row | SMILES | survival and reproduction score
1 | COC(=O)CSc1nnc(-c2ccc(C(C)(C)C)cc2)o1 | 3.5
2 | CC(Oc1ccc(C(C)(C)C)cc1)c1nc(-c2ccncc2)no1 (stereo not drawn) | 4
3 | Cc1ccc(-c2nnc(SCC(=O)Nc3ccc(Br)c(C)c3C)o2)cc1 | 4
4 | N#Cc1ccc(CSc2nnc(-c3ccncc3)o2)cc1 | 4
5 | COc1ccc(-c2noc(C3CCCCC3)n2)cc1 | 4
6 | O=C(CSc1nnc(-c2ccccc2)o1)NC1CCCCC1 | 4
7 | CCc1nc(-c2ccc(-c3ccccc3)nc2OC)no1 | 4
8 | O=C(Nc1ccc(-c2noc(COc3ccccc3)n2)cc1)c1ccc(F)cc1 | 1 (active)
9 | CC(=O)Nc1ccc(C(=O)CSc2nnc(-c3cccc(Br)c3)o2)cc1 | 4
10 | Fc1ccc(-c2noc(-c3ccc(Br)cc3)n2)cc1 | 0 (active)
11 | CC(C)(C)c1ccc(-c2nnc(SCc3cccc(C#N)c3)o2)cc1 | 3.5
12 | N#Cc1ccc(CSc2nnc(-c3ccccc3)o2)cc1 | 4
13 | COc1nc(-c2ccc(Cl)cc2)ccc1-c1noc(-c2ccncc2)n1 | 4
14 | COc1cccc(-c2nnc(SCC(=O)Nc3ccccc3)o2)c1 | 4
15 | COc1cccc(-c2noc(-c3ccc(Cl)cc3)n2)c1 | 3
16 | Cc1cc(Br)ccc1OCc1nc(-c2ccccn2)no1 | 4
17 | Clc1ccccc1OCc1nc(-c2cccs2)no1 | 4
18 | Cc1cc(C)cc(OCc2nc(-c3cc(C)nc4ccccc34)no2)c1 | 4
19 | O=C(CSc1nnc(-c2ccccc2Cl)o1)Nc1ccc(F)cc1 | 4

Row | SMILES | survival and reproduction score
20 | Cc1ccccc1-c1noc(-c2ccc(F)cc2)n1 | 4
21 | Cc1ccc(C(=O)CSc2nnc(-c3ccccc3)o2)cc1 | 4
22 | c1ccc2c(-c3nc(-c4ccncc4)no3)cccc2c1 | 4
23 | CC(=O)Nc1ccc(-c2nnc(SCc3ccccc3)o2)cc1 | 4
24 | Cc1ccc(OCc2nc(-c3ccc4c(c3)OCO4)no2)cc1C | 4
25 | CNC(=O)c1ccccc1-c1nc(-c2ccccc2Cl)no1 | 4
26 | COc1ccc(-c2noc(COc3ccccc3C)n2)cc1 | 4
27 | Cc1ccc(-c2nc(-c3ccc(C(F)(F)F)cc3)no2)cc1 | 0 (active)
28 | COc1ccccc1-c1noc(-c2ccccc2)n1 | 4
29 | COc1ccc(-c2noc(COc3ccc(F)cc3)n2)cc1 | 4
30 | CCOc1ccccc1-c1nnc(SCC(=O)N2CCC(C)CC2)o1 | 4
31 | Cc1cccc(-c2nnc(SCC(=O)Nc3ccccc3C(C)C)o2)c1 | 4
32 | CCCOc1ccc(-c2nc(-c3ccncc3)no2)cc1 | 0 (active)
33 | Cc1cccc(-c2noc(COc3ccc(Cl)cc3C)n2)c1 | 4
34 | COc1ccc(-c2noc(COc3ccc4c(c3)CCCC4)n2)cc1 | 4
35 | CCOC(=O)c1ccc(OCc2nc(-c3cccs3)no2)cc1 | 4
36 | O=C(c1ccccc1-c1nc(-c2ccccc2Cl)no1)N1CCCCC1 | 4
37 | COc1ccc(Cl)cc1NC(=O)CSc1nnc(-c2ccc(Br)cc2)o1 | 4
38 | CC(C)(C)NC(=O)CSc1nnc(-c2ccc(C(C)(C)C)cc2)o1 | 4
